# The supplement of paper PMC9023506
# Where a name gives a salt, the structure may show the parent alone.
# Experiments:
# Conditions in all cases: 10 µM; exposure time: 3 h pre-incubation + 3 h imaging
# [1] = system: Danio rerio larvae (5 dpf); experiment: optomotor response to red moving lines, difference vs DMSO (percentage points (treated minus DMSO)); higher = more of the behaviour than the DMSO vehicle control
# Procedure, shortened: (§1)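 Library drugs were diluted 1000× from DMSO stocks into egg water to reach 10 µM and applied to 5-dpf wild-type zebrafish larvae in 96-well ProxiPlates, 48 larvae per drug. The larvae stayed exposed for 3 h before imaging and for the 3 h of imaging at 28.5 °C. Behaviour scores, given in percentage points, are the treated mean minus the vehicle mean for movement and upper-half location.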
# [2] = system: Danio rerio larvae (5 dpf); experiment: optomotor response to green moving lines, difference vs DMSO (percentage points (treated minus DMSO)); higher = more of the behaviour than the DMSO vehicle control
# Procedure, shortened: as §1
# [3] = system: Danio rerio larvae (5 dpf); experiment: optomotor response to fast red moving lines, difference vs DMSO (percentage points (treated minus DMSO)); higher = more of the behaviour than the DMSO vehicle control
# Procedure, shortened: as §1
# [4] = system: Danio rerio larvae (5 dpf); experiment: excitability to 1-s acoustic pulses, difference vs DMSO (percentage points (treated minus DMSO)); higher = more of the behaviour than the DMSO vehicle control
# Procedure, shortened: as §1
# [5] = system: Danio rerio larvae (5 dpf); experiment: habituation to 1-s acoustic pulses, difference vs DMSO (percentage points (treated minus DMSO)); higher = more of the behaviour than the DMSO vehicle control
# Procedure, shortened: as §1
# [6] = system: Danio rerio larvae (5 dpf); experiment: startle response to 20-s acoustic pulses, difference vs DMSO (percentage points (treated minus DMSO)); higher = more of the behaviour than the DMSO vehicle control
# Procedure, shortened: as §1
# [7] = system: Danio rerio larvae (5 dpf); experiment: optomotor response to blue moving lines, difference vs DMSO (percentage points (treated minus DMSO)); higher = more of the behaviour than the DMSO vehicle control
# Procedure, shortened: as §1
# [8] = system: Danio rerio larvae (5 dpf); experiment: activity during period 15 (no stimuli), difference vs DMSO (percentage points (treated minus DMSO)); higher = more of the behaviour than the DMSO vehicle control
# Procedure, shortened: as §1
structure (smiles),measurement,setting,value
Cc1cn([C@H]2C=C[C@@H](CO)O2)c(=O)[nH]c1=O [Stavudine],optomotor response to red moving lines,[1],9.7
same,optomotor response to green moving lines,[2],1.24
same,optomotor response,[3],-8.38
Cc1ccsc1C(=CCCN1CCC[C@@H](C(=O)O)C1)c1sccc1C [Tiagabine hydrochloride],optomotor response to red moving lines,[1],20.4
same,optomotor response,[3],21.7
CCOc1cc(CC(=O)N[C@@H](CC(C)C)c2ccccc2N2CCCCC2)ccc1C(=O)O [Repaglinide],excitability to 1-s acoustic pulses,[4],9.31
same,optomotor response to red moving lines,[1],3.38
CN1CC(=O)N2[C@H](c3ccc4c(c3)OCO4)c3[nH]c4ccccc4c3C[C@@H]2C1=O [Tadalafil],excitability to 1-s acoustic pulses,[4],4.84
same,optomotor response to red moving lines,[1],-0.75
same,optomotor response to green moving lines,[2],-0.909
NC(=O)N1c2ccccc2C=Cc2ccccc21 [Carbamazepine],habituation to 1-s acoustic pulses,[5],2.65
same,optomotor response to red moving lines,[1],-0.139
same,startle response to 20-s acoustic pulses,[6],2.54
CC(C)(C(=O)O)c1ccc(C(O)CCCN2CCC(C(O)(c3ccccc3)c3ccccc3)CC2)cc1 (configuration not stated) [Fexofenadine hydrochloride],optomotor response to blue moving lines,[7],4.47
NS(=O)(=O)Cc1noc2ccccc12 [Zonisamide],optomotor response to blue moving lines,[7],3.89
CC/C(=C(\c1ccccc1)c1ccc(OCCN(C)C)cc1)c1ccccc1 [Tamoxifen citrate],optomotor response to red moving lines,[1],-11
same,optomotor response to green moving lines,[2],-10
COc1c(C)c2c(c(O)c1C/C=C(\C)CCC(=O)OCCN1CCOCC1)C(=O)OC2 [Mycophenolate mofetil],excitability to 1-s acoustic pulses,[4],0.817
same,optomotor response to red moving lines,[1],12.2
same,optomotor response to green moving lines,[2],4.99
same,optomotor response,[3],2.27
CC(C)c1nc(CN(C)C(=O)N[C@H](C(=O)N[C@@H](Cc2ccccc2)C[C@H](O)[C@H](Cc2ccccc2)NC(=O)OCc2cncs2)C(C)C)cs1 [Ritonavir],optomotor response to red moving lines,[1],-2.77
same,optomotor response,[3],-9.38
O=C1CCc2cc(OCCCCc3nnnn3C3CCCCC3)ccc2N1 [Cilostazol],habituation to 1-s acoustic pulses,[5],-0.365
same,optomotor response to red moving lines,[1],-8.76
COc1c(C)c2c(c(O)c1C/C=C(\C)CCC(=O)O)C(=O)OC2 [Mycophenolic acid],optomotor response to blue moving lines,[7],7
same,optomotor response to green moving lines,[2],-1.15
CN(CCOc1ccc(CC2SC(=O)NC2=O)cc1)c1ccccn1 (configuration not stated) [Rosiglitazone],habituation to 1-s acoustic pulses,[5],0.476
same,excitability to 1-s acoustic pulses,[4],15
same,optomotor response to red moving lines,[1],-2.8
same,startle response to 20-s acoustic pulses,[6],-1.12
CC(C)N(CCCCOCC(=O)NS(C)(=O)=O)c1cnc(-c2ccccc2)c(-c2ccccc2)n1 [Selexipag],optomotor response to red moving lines,[1],-8.23
same,optomotor response to green moving lines,[2],-4.69
OC(c1cc(C(F)(F)F)nc2c(C(F)(F)F)cccc12)C1CCCCN1 (configuration not stated) [Mefloquine hydrochloride],habituation to 1-s acoustic pulses,[5],0.613
same,excitability to 1-s acoustic pulses,[4],14
same,optomotor response to red moving lines,[1],8.36
same,optomotor response to green moving lines,[2],-0.307
same,optomotor response,[3],-3.95
OCCOCCN1CCN(C2=Nc3ccccc3Sc3ccccc32)CC1 [Quetiapine hemifumarate],habituation to 1-s acoustic pulses,[5],-4.36
same,optomotor response to red moving lines,[1],6.92
same,optomotor response to blue moving lines,[7],19.9
same,optomotor response,[3],-5.91
O=C(NCC1CCCCN1)c1cc(OCC(F)(F)F)ccc1OCC(F)(F)F (configuration not stated) [Flecainide acetate],optomotor response to blue moving lines,[7],9.21
COc1ccccc1Oc1c(NS(=O)(=O)c2ccc(C(C)(C)C)cc2)nc(-c2ncccn2)nc1OCCO [Bosentan],habituation to 1-s acoustic pulses,[5],4.23
same,excitability to 1-s acoustic pulses,[4],-1.1
same,optomotor response to red moving lines,[1],-14
same,optomotor response,[3],0.298
C#CCN[C@@H]1CCc2ccccc21 [Rasagiline mesylate],optomotor response to red moving lines,[1],16.9
same,optomotor response to green moving lines,[2],-10.1
same,optomotor response,[3],0.354
Clc1ccc2nsnc2c1NC1=NCCN1 [Tizanidine hydrochloride],habituation to 1-s acoustic pulses,[5],-2.36
same,excitability to 1-s acoustic pulses,[4],3.69
same,optomotor response to red moving lines,[1],18.1
same,activity during period 15,[8],-20.8
CC[C@H](C)C(=O)O[C@H]1C[C@@H](C)C=C2C=C[C@H](C)[C@H](CC[C@@H]3C[C@@H](O)CC(=O)O3)[C@H]21 [Lovastatin],optomotor response to blue moving lines,[7],8.37
C[C@@H]1C[C@H]2[C@@H]3CCC4=CC(=O)C=C[C@]4(C)[C@@]3(F)[C@@H](O)C[C@]2(C)[C@@]1(O)C(=O)CO [Dexamethasone],habituation to 1-s acoustic pulses,[5],2.44
same,optomotor response to red moving lines,[1],-2.54
same,activity during period 15,[8],2.91
same,optomotor response to green moving lines,[2],1.46
same,startle response to 20-s acoustic pulses,[6],-1.79
Nc1ncn([C@H]2C[C@H](O)[C@@H](CO)O2)c(=O)n1 [Decitabine],habituation to 1-s acoustic pulses,[5],5.67
same,optomotor response to red moving lines,[1],-3.68
same,optomotor response,[3],1.67
COc1ccccc1OCC(O)CN1CCN(CC(=O)Nc2c(C)cccc2C)CC1 (configuration not stated) [Ranolazine dihydrochloride],excitability to 1-s acoustic pulses,[4],1.94
same,optomotor response to red moving lines,[1],9.27
same,activity during period 15,[8],3.22
same,startle response to 20-s acoustic pulses,[6],2.42
CC1(C)O[C@@H]2[C@@H](CO[C@@]3(COS(N)(=O)=O)OC(C)(C)O[C@@H]23)O1 [Topiramate],optomotor response to red moving lines,[1],-0.793
same,startle response to 20-s acoustic pulses,[6],0.811
C[C@]12CCC(=O)C=C1CC[C@@H]1[C@@H]2[C@@H](O)C[C@@]2(C)[C@H]1CC[C@]2(O)C(=O)CO [Hydrocortisone],optomotor response to red moving lines,[1],13
same,activity during period 15,[8],-3.01
same,startle response to 20-s acoustic pulses,[6],0.897
CCc1c2c(nc3ccc(OC(=O)N4CCC(N5CCCCC5)CC4)cc13)-c1cc3c(c(=O)n1C2)COC(=O)[C@]3(O)CC,excitability to 1-s acoustic pulses,[4],6.46
same,optomotor response to red moving lines,[1],-8.71
same,optomotor response to green moving lines,[2],-1.18
NC(=O)c1ncn([C@@H]2O[C@H](CO)[C@@H](O)[C@H]2O)n1 [Ribavirin],optomotor response to red moving lines,[1],7.68
same,activity during period 15,[8],-3.78
same,optomotor response to green moving lines,[2],-3.77
Nc1cccc2c1CN(C1CCC(=O)NC1=O)C2=O (configuration not stated) [Lenalidomide],optomotor response to red moving lines,[1],6.24
same,activity during period 15,[8],4.34
same,optomotor response,[3],-0.414
CC(C)CN(C[C@@H](O)[C@H](Cc1ccccc1)NC(=O)O[C@H]1CO[C@H]2OCC[C@H]21)S(=O)(=O)c1ccc(N)cc1 [Darunavir],optomotor response to blue moving lines,[7],8.12
C[C@H]1C[C@@H]2[C@H]([C@@H](O)C[C@@]3(C)[C@H]2CC[C@]3(O)C(=O)CO)[C@@]2(C)C=CC(=O)C=C12 [Methylprednisolone],excitability to 1-s acoustic pulses,[4],0.503
same,optomotor response to red moving lines,[1],-1.93
CC[C@H]1OC(=O)[C@H](C)[C@@H](O[C@H]2C[C@@](C)(OC)[C@@H](O)[C@H](C)O2)[C@H](C)[C@@H](O[C@@H]2O[C@H](C)C[C@H](N(C)C)[C@H]2O)[C@](C)(O)C[C@@H](C)CN(C)[C@H](C)[C@@H](O)[C@]1(C)O [Azithromycin],habituation to 1-s acoustic pulses,[5],4.52
same,optomotor response to red moving lines,[1],-11.1
same,optomotor response to green moving lines,[2],-4.27
